This experiment deals with Estrogen receptor (Homo sapiens) (UniProt P03372). The experiment in a line: ERα coactivator peptide binding inhibitors, primary screen, biochemical, LOPAC library, TR-FRET (AID 694).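 Also: receptor was agonist-bound with estradiol present during the assay.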 The note with it: TR-FRET ERalpha-coactivator peptide binding, stronger effect = higher value. Background: Time-resolved FRET reads energy transfer from a long-lived donor to a nearby acceptor.

The campaign covered roughly 1,300 compounds. About 25 (2%) were called active. No rule for the calls is given here. This excerpt belongs to a sample that is enriched for actives.

Results on 41 molecules are retold here after PubChem BioAssay AID694 (Emory University Molecular Libraries Screening Center, 2007).

Estrogen receptor (Homo sapiens), sequence (P03372 whole entry, looked up): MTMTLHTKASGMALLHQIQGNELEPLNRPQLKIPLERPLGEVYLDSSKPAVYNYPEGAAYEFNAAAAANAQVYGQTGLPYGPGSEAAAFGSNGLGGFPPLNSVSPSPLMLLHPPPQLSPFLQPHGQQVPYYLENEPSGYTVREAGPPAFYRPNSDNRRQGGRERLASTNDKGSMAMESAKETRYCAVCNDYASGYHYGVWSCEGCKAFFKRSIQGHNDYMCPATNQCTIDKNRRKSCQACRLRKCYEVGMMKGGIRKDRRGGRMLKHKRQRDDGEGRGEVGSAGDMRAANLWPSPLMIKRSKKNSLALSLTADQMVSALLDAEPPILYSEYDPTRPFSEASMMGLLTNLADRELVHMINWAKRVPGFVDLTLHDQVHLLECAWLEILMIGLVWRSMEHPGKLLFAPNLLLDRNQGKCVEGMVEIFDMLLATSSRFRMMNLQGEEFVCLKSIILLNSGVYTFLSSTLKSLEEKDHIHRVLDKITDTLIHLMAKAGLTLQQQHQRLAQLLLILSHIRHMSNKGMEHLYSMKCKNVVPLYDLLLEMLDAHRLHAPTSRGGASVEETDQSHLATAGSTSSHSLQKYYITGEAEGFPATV

`Nc1nc(N)c2nc(CNc3ccc(C(=O)NC(CCC(=O)O)C(=O)O)cc3)cnc2n1` (configuration not stated): the inhibition (commonly the change of the read-out against control, counted positive when it falls) is 1.53% (inactive) (at 45 µM) and -2.57% (inhibition, at 15 µM).
Take `C[C@]12CCC(=O)C=C1CC[C@@H]1[C@@H]2[C@@H](O)C[C@@]2(C)[C@H]1CC[C@]2(O)C(=O)COC(=O)CCC(=O)O`: the inhibition by setting is: (at 45 µM) 0.81% (inactive); (inhibition, at 15 µM) 1.7%.
As for `NCCNS(=O)(=O)c1cccc2cnccc12`, the inhibition (at 45 µM) is -4.68% (inactive) and the inhibition (inhibition, at 15 µM) is -3.64%.
`CN(C)CCCCSC(=N)N`: the inhibition is, setting by setting: (at 45 µM) -2.28% (inactive); (inhibition, at 15 µM) 0.11%.
For `CSc1ccc2c(c1)N(CCC1CCCCN1C)c1ccccc1S2` (configuration not stated), in that order: 13.6% (inactive) and 10.5%.
Regarding `Cn1cnc2c(NCc3ccccc3)nc(NCCO)nc21`, the inhibition reads like this: (at 45 µM) 3.75% (inactive); (inhibition, at 15 µM) 1.76%.
On the same counts, the results for `O=c1cc(O)cc(/C=C/c2ccc(O)c(O)c2)o1` are 5.73% (inactive) and 4.2%.
Consider `N=c1c[n+](N2CCOCC2)[n-]o1`, for which the inhibition was 3.79% (inactive) (at 45 µM) and 4.24% (inhibition, at 15 µM).
For `NCCNC(=O)c1ccc(Cl)cc1`, in that order: -1.66% (inactive) and 0.74%.
For `CCOC(=O)c1cnc2c(cnn2CC)c1NN=C(C)C`, in that order: 1.01% (inactive) and -4.69%.
For `O=C(O)C1=CC(=C(c2ccc(O)c(C(=O)O)c2)c2ccc(O)c(C(=O)O)c2)C=CC1=O`, the inhibition runs as follows: (at 45 µM) 88.6% [fluorescence artefact?] (active); (inhibition, at 15 µM) 76%.
With `Cc1cnc(NC(=O)C2=C(O)c3ccccc3S(=O)(=O)N2C)s1`, the inhibition runs as follows: (at 45 µM) 1.42% (inactive); (inhibition, at 15 µM) -3.85%.
On the same counts, the results for `CC(CCc1ccccc1)NCC(O)c1ccc(O)c(C(N)=O)c1` (configuration not stated) are 5.4% (inactive) and 3.9%.
For `NC(N)=NCCCCN=C(N)N`, in that order: -1.43% (inactive) and 22.8%.
In the case of `NS(=O)(=O)c1cccc2c1c([N+](=O)[O-])cc1nc(O)c(O)nc12`, the inhibition (at 45 µM) is -0.73% (inactive) and the inhibition (inhibition, at 15 µM) was -5.25%.
Regarding `O=C(Cc1ccc(Cl)c(Cl)c1)OCCN1CCCC1`, the inhibition by setting is: (at 45 µM) -23.1% (inactive); (inhibition, at 15 µM) -1.83%.
On the same counts, the results for `C=CCN1CCc2c(cc(O)c(O)c2Cl)C(c2ccccc2)C1` (configuration not stated) are -1.29% (inactive) and -1.34%.
For `CC#C[C@]1(O)CC[C@H]2[C@@H]3CCC4=CC(=O)CCC4=C3[C@@H](c3ccc(N(C)C)cc3)C[C@@]21C`, in that order: 4.52% (inactive) and 1.37%.
On to `O=C(O)CCCCCC[C@H]1C(=O)NC(=O)N1CC[C@@H](O)C1CCCCC1`, for which the inhibition was 4.54% (inactive) (at 45 µM) and 37.6% (inhibition, at 15 µM).
For `NC(N)=NC(N)=Nc1cccc(Cl)c1`, in that order: -5.64% (inactive) and -4.32%.
Take `Cc1cccc(/C=C/c2ccccc2)n1`: the inhibition is 4.39% (inactive) (at 45 µM) and 12.3% (inhibition, at 15 µM).
For `CCCCC#Cc1nc(N)c2ncn([C@@H]3O[C@H](C(=O)NCC)[C@@H](O)[C@H]3O)c2n1`, in that order: -0.57% (inactive) and 5.8%.
As to `N=C(N)c1ccc(OCCCCCOc2ccc(C(=N)N)cc2)cc1` (tested in a mixture with another compound), the inhibition (at 45 µM) is 3.73% (inactive) and the inhibition (inhibition, at 15 µM) was determined as 1.26%.
Regarding `CC(C)(C)c1onc(OCP(=O)(O)O)c1CC(N)C(=O)O` (configuration not stated), the inhibition is -28.3% (inactive) (at 45 µM) and -2.65% (inhibition, at 15 µM).
On the same counts, the results for `CSc1nc(N)c2ncn([C@@H]3O[C@H](COP(=O)(O)OP(=O)(O)OP(=O)(O)O)[C@H](O)C3O)c2n1` (some centres not stated) are -1.74% (inactive) and -5.35%.
For `Cc1nc(N=Nc2ccc(C(=O)O)cc2)c(COP(=O)(O)O)c(C=O)c1O`, in that order: 6.52% (inactive) and -0.22%.
On the same counts, the results for `COc1cc(=O)n(C)c2c(OCC(O)C(C)(C)O)cccc12` (configuration not stated) are -4.43% (inactive) and 3.61%.
On to `O=S(=O)(c1cccc2c(Cl)cccc12)N1CCCNCC1`, for which the inhibition is -6.25% (inactive) (at 45 µM) and -1.24% (inhibition, at 15 µM).
For `Nc1nc(OCc2ccccc2)c2[nH]cnc2n1`, in that order: -3.48% (inactive) and -5.45%.
On the same counts, the results for `N[C@@H](CCC(=O)N[C@H](CSN=O)C(=O)NCC(=O)O)C(=O)O` are 1.19% (inactive) and 3.44%.
On the same counts, the results for `[N-]=[N+]=Nc1ccc(C(=O)CSC[C@H](NC(=O)CC[C@H](N)C(=O)O)C(=O)NCC(=O)O)cc1` are 75.4% [fluorescence artefact?] (active) and 74%.
Regarding `OCC1NCC(O)C(O)C1O` (configuration not stated), the inhibition is -2.36% (inactive) (at 45 µM) and -2.41% (inhibition, at 15 µM).
Turning to `Cc1scc2c1N(C(=O)CN1CCN(C)CC1)c1ccccc1NC2=O`, the inhibition is -3.58% (inactive) (at 45 µM) and -4.27% (inhibition, at 15 µM).
For `O=C(Nc1cccc(C(=O)Nc2ccc(S(=O)(=O)O)c3cc(S(=O)(=O)O)cc(S(=O)(=O)O)c23)c1)Nc1cccc(C(=O)Nc2ccc(S(=O)(=O)O)c3cc(S(=O)(=O)O)cc(S(=O)(=O)O)c23)c1`, in that order: -3.86% (inactive) and -2.37%.
On the same counts, the results for `CCCCCCC/C=C\CCCCCCCCC(=O)O` are 63.2% (inactive) and 46.6%.
For `CCCn1c(=O)c2c(ncn2C)n(CCC)c1=O`, in that order: 5.51% (inactive) and -1.66%.
In the case of `Nc1ncnc2c1nc(Sc1ccc(Cl)cc1)n2C1OC2COP(=O)(O)O[C@@H]2[C@@H]1O` (some centres not stated), the inhibition (at 45 µM) is 2.25% (inactive) and the inhibition (inhibition, at 15 µM) worked out at -0.54%.
With `N#CC(=C(\N)Sc1ccccc1N)/C(C#N)=C(/N)Sc1ccccc1N`, the inhibition is -6.45% (inactive) (at 45 µM) and -2.12% (inhibition, at 15 µM).
For `Nc1ncn([C@@H]2O[C@H](CO)[C@@H](O)[C@H]2O)c(=O)n1`, in that order: -1.93% (inactive) and -4.32%.
On the same counts, the results for `Oc1cc(O)cc(/C=C/c2ccc(O)c(O)c2)c1` are 70.5% (inactive) and 32.3%.
For `N#C/C(=C\c1c[nH]c2ccccc12)C(=O)c1ccc(O)c(O)c1`, the inhibition was 4.91% (inactive) (at 45 µM) and 10.1% (inhibition, at 15 µM).
